Source: PubChem BioAssay (Broad Institute)
U2OS ROS induce = ROS inducers in U2OS cancer cells, primary screen, cell-based, H2DCF-DA fluorescence; AID 624156, 2012; ROS induction (% of piperlongumine), % at 10 µM; U2OS ROS induction; 46,000 compounds, 2% hits; in the data active = ROS induction above about 79%, passing the limit was not always enough; inconclusive = no clear call, values can overlap the other calls
PD-1 reversal = activators reversing PD-1 mediated T-cell inhibition, primary screen, luminescence, primary human CD4 T cells, PD-L1 beads | CellTiter-Glo 96 h | activation, % (test concentration not listed) | 29,000 tested, under 10 active; call rule not given here
YB-1 expr inh = inhibitors of YB-1 gene expression, primary screen, cell-based, fluorescence; delta delta Cp (YB-1 minus CDIP) (test concentration not listed); 30,000 compounds, 0.37% hits; U2OS, qRT-PCR YB-1 vs CDIP delta delta Cp, 16 h; stronger effect = higher value; zero = DMSO, each unit about twofold;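 active = delta delta Cp rounded down to an integer at or above 3, about 3 SD of DMSO wells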;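 also: higher means less YB-1 transcript or more CDIP transcript relative to DMSO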
NOMO-1 viab = NOMO-1 AML cell viability reduction, primary screen, STK33 inhibitor project, CellTiter-Glo luminescence; NOMO-1 AML viability, 72 h; inhibition, % (no concentration beside the values); 37,000 compounds, 7.5% hits; in the data active = inhibition above about 80%; inconclusive = no clear call, values can overlap the other calls
Large screens that a line does not name were inactive. Shown is part of a subset that was picked to be rich in hits.

C[C@H]1CN([C@@H](C)CO)C(=O)Cc2cc(NC(=O)Nc3ccc(F)cc3)ccc2O[C@H]1CN(C)Cc1ccc(Cl)c(Cl)c1	NOMO-1 viab 127 (no result: PD-1 reversal)
COc1ccc(OCCSc2nc3ccccc3n2C)cc1	none
C[C@@H]1CN([C@@H](C)CO)C(=O)c2cc(NC(=O)Cc3cn(C)c4ccccc34)ccc2O[C@@H]1CN(C)Cc1ccncc1	none
C[C@H](CO)N1C[C@H](C)[C@H](CN(C)S(=O)(=O)c2ccc(Cl)cc2)Oc2ccc(NC(=O)Nc3ccc(C(F)(F)F)cc3)cc2CC1=O	NOMO-1 viab 133.6
CCN(CC)CCSc1nnc2c3ccccc3n(CC)c2n1	none (no result: U2OS ROS induce, PD-1 reversal, YB-1 expr inh)
CC(C)COc1ccc(/C(=N\O)c2ccccc2)cc1	NOMO-1 viab inconclusive
O=C1CSC(C23CC4CC(CC(C4)C2)C3)N1 (configuration not stated)	none (no result: PD-1 reversal, YB-1 expr inh, NOMO-1 viab)
N#CC1=C(N)C(C#N)(C#N)C2(C(=O)N(Cc3ccccc3)c3ccccc32)C2CCCC=C12 (configuration not stated)	U2OS ROS induce 126.5
COC(=O)C[C@H]1C(C)(C)[C@@H](OC(C)=O)[C@@H]2CC3=C4CC(=O)O[C@@H](c5ccoc5)[C@]4(C)CCC3[C@@]1(C)C2=O (some centres not stated)	none (no result: PD-1 reversal)
COc1ccccc1COc1ccc2c3c(c(=O)oc2c1C)CCCCC3	NOMO-1 viab 86.8
COC(=O)CNS(=O)(=O)c1ccc(I)cc1	none (no result: PD-1 reversal, YB-1 expr inh, NOMO-1 viab)
COc1ccccc1NC(=O)COc1ccc(Cl)cc1CO	none (no result: YB-1 expr inh)
O=C1C(=O)N(Cc2ccco2)C(c2cccs2)C1C(=O)c1cccs1 (configuration not stated)	none (no result: U2OS ROS induce, YB-1 expr inh)
C[C@H](CO)N1C[C@H](C)[C@@H](CN(C)Cc2ccc(Cl)c(Cl)c2)Oc2c(NC(=O)Nc3ccc4c(c3)OCO4)cccc2C1=O	NOMO-1 viab 81.6 (no result: PD-1 reversal)
Cn1c(CN2CCOCC2)nnc1SCC(=O)Nc1ccccc1Br	none (no result: YB-1 expr inh)
c1ccc2sc(SCc3nc4c5c6c(sc5ncn4n3)CCCC6)nc2c1	none (no result: YB-1 expr inh)
Cc1cc(C2(c3cc(C)c(N)c(C)c3)CCCCC2)cc(C)c1N	NOMO-1 viab 122
C[C@@H]1CCCCO[C@@H](CN(C)CC2CC2)[C@@H](C)CN([C@H](C)CO)C(=O)c2cc(NC(=O)Nc3ccc(C(F)(F)F)cc3)ccc2O1	NOMO-1 viab 119
C[C@@H]1CN([C@@H](C)CO)C(=O)c2cc(NC(=O)Nc3ccc(C(F)(F)F)cc3)ccc2O[C@H]1CN(C)S(=O)(=O)c1cccs1	NOMO-1 viab 93 (no result: PD-1 reversal)
CCOC(=O)c1cc(-c2ccnn2S(=O)(=O)c2cccc(C(F)(F)F)c2)on1	U2OS ROS induce 183.9 (no result: PD-1 reversal, YB-1 expr inh, NOMO-1 viab)
C[C@H](CO)N1C[C@H](C)[C@H](CN(C)Cc2ccc(C(=O)Nc3ccccc3N)cc2)Oc2ccc(N(C)C)cc2CC1=O	NOMO-1 viab 141
COc1c(O)c2c(=O)cc(OC)c3c4c(OC)cc(=O)c5c(O)c(OC)c(C[C@@H](C)OC(=O)c6ccccc6)c(c(c1C[C@@H](C)OC(=O)Oc1ccc(O)cc1)c23)c54	NOMO-1 viab 142
C[C@H](CO)N1C[C@H](C)[C@H](CN(C)Cc2ccc(-c3ccccc3)cc2)Oc2c(NC(=O)Nc3ccc(F)cc3)cccc2C1=O	none (no result: PD-1 reversal)
CN(C)/C=C/C(=O)c1ccc2c(c1)CCO2	NOMO-1 viab 109.6
COc1ccc(NC(=O)Nc2cccc3c2O[C@@H](CN(C)Cc2ccc(C(=O)Nc4ccccc4N)cc2)[C@H](C)CN([C@@H](C)CO)C3=O)cc1	NOMO-1 viab 126
COc1ccc(/C=C/C(=O)NCc2ccccc2)cc1	none
CCCCN1Cc2c(n(CC(=O)c3ccc(OC)cc3)c3cc(-c4ccccc4)nn3c2=O)C1=O	U2OS ROS induce 170.2 (no result: PD-1 reversal, YB-1 expr inh, NOMO-1 viab)
C[C@@H]1CN([C@H](C)CO)C(=O)c2cccc(NC(=O)Nc3ccc(F)cc3)c2O[C@@H]1CN(C)Cc1ccccc1	none
Cc1[nH]c(-c2ccc(F)cc2)cc1C(=O)NC1CCCCC1	none (no result: PD-1 reversal, YB-1 expr inh, NOMO-1 viab)
O=C(CN1CCCCC1)Nc1sc2c(c1C(=O)Nc1ccc(Br)cc1)CCC2	none (no result: YB-1 expr inh)
Cc1cc2nc(Sc3c([N+](=O)[O-])nc(C)n3Cc3ccccc3)[nH]c2cc1C	NOMO-1 viab 107 (no result: YB-1 expr inh)
C=C1C(=O)O[C@H]2[C@H]1[C@H](O)CC(=C)[C@@H]1CC(=O)C(C)[C@H]21 (some centres not stated)	U2OS ROS induce inconclusive, NOMO-1 viab 118
C[C@H]1CN([C@@H](C)CO)C(=O)c2cccc(NC(=O)NC3CCCCC3)c2O[C@@H]1CN(C)C(=O)Nc1ccc(C(F)(F)F)cc1	NOMO-1 viab 100.0
O=C(O)c1c(O)cc(OC2OC(CO)C(O)C(O)C2O)cc1/C=C/c1ccccc1 (configuration not stated)	none
Cc1cc(C)cc(-n2c(C)cc(/C=C3\SC(=O)NC3=O)c2C)c1	none
C[C@H](CO)N1C[C@H](C)[C@H](CN(C)Cc2ccc(Cl)c(Cl)c2)Oc2c(NS(=O)(=O)c3ccc(F)cc3)cccc2C1=O	NOMO-1 viab 91
C[C@H](CO)N1C[C@H](C)[C@H](CN(C)S(=O)(=O)c2cccs2)Oc2ccc(NC(=O)Nc3ccc(F)cc3)cc2C1=O	none
CCN(CC)CCn1nnc2c(=O)oc3ccccc3c21	none (no result: U2OS ROS induce, PD-1 reversal, YB-1 expr inh)
Cc1c(Cl)cccc1NC(=O)CN(c1ccccc1)S(C)(=O)=O	none (no result: U2OS ROS induce, PD-1 reversal, YB-1 expr inh)
C[C@@H]1CN([C@@H](C)CO)C(=O)Cc2cc(NC(=O)Nc3ccc(C(F)(F)F)cc3)ccc2O[C@@H]1CN(C)Cc1ccc(C(=O)Nc2ccccc2N)cc1	NOMO-1 viab 127
CC1(C)CC(=O)C=C(Sc2nc3cc(Cl)ccc3s2)C1	NOMO-1 viab 119.7
Cc1ccc(S(=O)(=O)Nc2ccc3c(c2)CC(=O)N([C@H](C)CO)C[C@@H](C)[C@@H](CN(C)Cc2ccc4c(c2)OCO4)O3)cc1	none
COc1ccc(NC(=O)Nc2cccc3c2O[C@H](CN(C)Cc2ccc(Oc4ccccc4)cc2)[C@H](C)CN([C@@H](C)CO)C3=O)cc1	U2OS ROS induce 88.6, NOMO-1 viab 112.6
